Here are results for eight compounds from PubChem BioAssay (NCI).

Test systems include NCI-H23 lung; NCI-H226 lung; NCI-H322M lung; HOP-62 NSCLC; NCI-H460 lung; HOP-92 NSCLC; NCI-H522 lung; A549/ATCC NSCLC; 786-0 renal; COLO 205 colon; DU-145 prostate; K-562 leukemia; MALME-3M melanoma; MDA-MB-231 breast; SF-268 CNS; SF-295 CNS; SF-539 CNS; UACC-257 melanoma; M14 melanoma.
Holding throughout (assay): NCI-60 one-dose screen, 48 h (100 = growth as untreated, 0 = no growth, -100 = all killed)
Holding throughout (conditions): 10 µM unless noted

Structures are written as SMILES. The panel holds about 83,000 compounds, 20% with a hit somewhere; the sample as a whole holds those more often.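 Testing used 96-well plates and a 48-hour single-concentration exposure. Example: -40 means 40% of the starting cells died.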 Unmarked numbers belong to inactive results. The source made the active and inactive calls. Rule for the calls: active = growth percent below 10; inactive = the rest.

As to `COc1ccc(Cl)cc1NC(=O)c1c(NC(=O)C(F)(F)C(F)(F)F)sc2c1CCCCC2`, the growth was -5.14% (active) with NCI-H23 lung; -5.37% (active) in the test with NCI-H226 lung; 12% in the test on NCI-H322M lung; -14.6% (active) in the test on HOP-62 NSCLC; 3.45% (active) with NCI-H460 lung; -32.7% (active) in the test with HOP-92 NSCLC. Besides, the growth in the test with NCI-H522 lung is -0.0876% (active); in the test with A549/ATCC NSCLC, 7.89% (active); with 786-0 renal, -13.8% (active); with COLO 205 colon, -32.9% (active); with DU-145 prostate it was 19.3%; in the test on K-562 leukemia, 17.6%. Besides, the growth with MALME-3M melanoma was -24.5% (active); in the test with MDA-MB-231 breast, -18.6% (active); in the test on SF-268 CNS, 6.13% (active); in the test on SF-295 CNS, -25.2% (active); with SF-539 CNS, 4.26% (active); with UACC-257 melanoma, -16.5% (active). Also, in the test on M14 melanoma, the growth is 0.83% (active).
Turning to `c1ccc(CCSc2ncnc3nc[nH]c23)cc1`, the growth was 96.8% with NCI-H23 lung; 86.6% in the test with NCI-H226 lung; 113% in the test with NCI-H322M lung; 103% in the test on HOP-62 NSCLC; 82% in the test with NCI-H460 lung; 110% in the test with HOP-92 NSCLC. For the same compound, the growth is 0.492% (active) in the test with NCI-H522 lung; 77.3% in the test with A549/ATCC NSCLC; 102% with 786-0 renal; 90.1% in the test with COLO 205 colon; 108% in the test with DU-145 prostate; 72.4% in the test on K-562 leukemia. The growth in the test on MALME-3M melanoma is 106%; in the test on MDA-MB-231 breast, 85.2%; with SF-268 CNS, 103%; in the test with SF-295 CNS, 75.6%; in the test on SF-539 CNS, 84.8%; in the test on UACC-257 melanoma, 46.2%. Further, the growth with M14 melanoma is 97.5%.
On to `O=c1[nH]nc(-c2ccc(Br)cc2)cc1Cc1ccc(O)cc1`, for which the growth in the test with NCI-H23 lung was 98.5%; in the test with NCI-H226 lung it was 85.6%; with NCI-H322M lung, 126%; with HOP-62 NSCLC, 109%; in the test on NCI-H460 lung, 103%; in the test on HOP-92 NSCLC, 51.8%. Moreover, the growth was 89.5% in the test with NCI-H522 lung; 56.7% with A549/ATCC NSCLC; 103% in the test with 786-0 renal; 98.8% with COLO 205 colon; 91.5% in the test on DU-145 prostate; 81.5% with K-562 leukemia. Moreover, the growth with MALME-3M melanoma is 106%; with MDA-MB-231 breast, 87.6%; in the test on SF-268 CNS it was 89.8%; in the test with SF-295 CNS, 107%; with SF-539 CNS, 102%; with UACC-257 melanoma, 106%. Also, the growth in the test with M14 melanoma is 107%.
With `CCN1C(=O)/C(=c2\sc3n(c2=O)NC2C(N=3)N(CC)C(=O)N2CC)c2ccccc21` (configuration not stated), the growth in the test on NCI-H23 lung is 38.5%; with NCI-H226 lung, 102%; in the test with NCI-H322M lung it was 47%; with HOP-62 NSCLC it was 43.1%; in the test with NCI-H460 lung it was 18%; in the test on HOP-92 NSCLC, 21.6%. The growth with NCI-H522 lung was 15%; with A549/ATCC NSCLC, 38.9%; in the test on 786-0 renal, 38.2%; in the test with COLO 205 colon it was 14.8%; in the test on DU-145 prostate, 17.8%; with K-562 leukemia, 10.2%. Moreover, the growth in the test with MALME-3M melanoma is 36.7%; in the test with MDA-MB-231 breast it was 19.9%; in the test with SF-268 CNS, 63.9%; in the test on SF-295 CNS, 16.4%; with SF-539 CNS, -18.6% (active); in the test on UACC-257 melanoma it was 82.5%. The growth in the test with M14 melanoma is 38%.
In the case of `COc1ccc(C2CC(c3cccc(Nc4ccncc4)c3)=NN2c2ccc(Cl)cc2)cc1` (configuration not stated), the growth is 83% in the test with NCI-H23 lung; 88.8% in the test with NCI-H226 lung; 73.7% in the test with NCI-H322M lung; 25.3% in the test with HOP-62 NSCLC; -85.9% (active) in the test with NCI-H460 lung; 51.5% with HOP-92 NSCLC. The growth in the test on NCI-H522 lung is -23% (active); with A549/ATCC NSCLC, 35.9%; in the test on 786-0 renal, 102%; in the test on COLO 205 colon, -65.9% (active); in the test with DU-145 prostate, 23.6%; in the test on K-562 leukemia, 0.0732% (active). In addition, the growth with MALME-3M melanoma was -49.9% (active); in the test on MDA-MB-231 breast, 40.6%; in the test on SF-268 CNS it was 62.1%; in the test with SF-295 CNS it was 53.9%; in the test on SF-539 CNS, 76.4%; in the test with UACC-257 melanoma it was 12.6%. The growth in the test on M14 melanoma is 100%.
In the case of `NC(=O)c1cccc(-c2ccccc2N2CCCCC2)c1`, the growth in the test on NCI-H23 lung was 103%; in the test with NCI-H226 lung, 98.9%; in the test with NCI-H322M lung, 91%; with HOP-62 NSCLC, 99.5%; in the test on NCI-H460 lung, 108%; in the test with HOP-92 NSCLC, 103%. In addition, the growth in the test on NCI-H522 lung was 85.7%; in the test on A549/ATCC NSCLC it was 99.1%; in the test with 786-0 renal it was 85.3%; in the test on COLO 205 colon, 121%; in the test with DU-145 prostate it was 99.8%; in the test with K-562 leukemia, 85.1%. For the same compound, the growth in the test on MALME-3M melanoma is 80.8%; in the test on MDA-MB-231 breast it was 100%; in the test with SF-268 CNS it was 94%; in the test on SF-295 CNS it was 89.4%; with SF-539 CNS, 97.8%; with UACC-257 melanoma, 99.3%. The growth in the test with M14 melanoma was 94.6%.
On to `COc1cc(OC)cc(C2C3=C(COC3=O)Nc3cc(OC)ccc32)c1` (configuration not stated), for which the growth in the test with NCI-H23 lung is 12.1%; with NCI-H226 lung, -3.11% (active); with NCI-H322M lung it was 50.5%; in the test with HOP-62 NSCLC it was 22%; with NCI-H460 lung, 4.2% (active); with HOP-92 NSCLC, 52.6%. In addition, the growth in the test with NCI-H522 lung was -40.5% (active); with A549/ATCC NSCLC it was 16.6%; in the test on 786-0 renal, 11%; in the test with COLO 205 colon, -74.1% (active); in the test on DU-145 prostate, -30.2% (active); in the test on K-562 leukemia, 11.9%. Also, the growth in the test with MALME-3M melanoma is 71.6%; with MDA-MB-231 breast it was -7.98% (active); in the test with SF-268 CNS, 18.1%; in the test with SF-295 CNS, 10.9%; with SF-539 CNS it was 1.4% (active); in the test on UACC-257 melanoma, 45.5%. Besides, the growth in the test with M14 melanoma is 3.85% (active).
Regarding `COc1cccc(CCC(=O)c2cc3c(N)c(C(=O)Nc4ccccc4)sc3nc2C)c1`, the growth in the test on NCI-H23 lung is 67.9%; in the test with NCI-H226 lung, 71.5%; in the test with NCI-H322M lung it was 52.7%; with HOP-62 NSCLC it was 45.1%; with NCI-H460 lung it was 11.7%; in the test with HOP-92 NSCLC it was 74.2%. Further, the growth in the test on NCI-H522 lung was 37.5%; with A549/ATCC NSCLC, 39.6%; with 786-0 renal it was 50.2%; in the test on COLO 205 colon, 37.1%; in the test on DU-145 prostate, 65.8%; in the test on K-562 leukemia it was 12.2%. The growth in the test with MALME-3M melanoma is 27%; with MDA-MB-231 breast, 44.9%; with SF-268 CNS it was 53.4%; in the test with SF-295 CNS, 24.9%; in the test with SF-539 CNS, 23.9%; in the test with UACC-257 melanoma it was 63.3%. Besides, the growth in the test with M14 melanoma is 23.3%.
